Laboratory results reported in PubChem BioAssay (NCATS).
Results filed as inconclusive are left out. Entries that show only a call come without a potency. A number with no mark means an inactive call. Activity calls are given as the source filed them. Calls follow the shape of the dose curve; as a rule, active = well fitted curve in the direction sought with a large enough effect; inconclusive = small, poorly fitted or top-dose-only effect, or another doubt; inactive = no such curve, though single readings can be large; an effect the other way counts as inactive or inconclusive.

What was measured:
[1] = biological target: Cellular tumor antigen p53 (Homo sapiens) (UniProt P04637); assay: Primary qHTS for small molecule compounds that upregulate eGFP-tagged delta133p53alpha (in N-terminal) cells. (AID 2060322); details: NCI-H358 eGFP-delta133p53alpha fluorescence, 24 h; activation: hits give high values; also: nearly all actives have a fitted effect of over 75% in size; also: potency is read from the fitted curve at half-maximal effect; as to activation: series mostly up to about 56 µM
Sequence of Cellular tumor antigen p53 (Homo sapiens) (P04637 whole entry, looked up): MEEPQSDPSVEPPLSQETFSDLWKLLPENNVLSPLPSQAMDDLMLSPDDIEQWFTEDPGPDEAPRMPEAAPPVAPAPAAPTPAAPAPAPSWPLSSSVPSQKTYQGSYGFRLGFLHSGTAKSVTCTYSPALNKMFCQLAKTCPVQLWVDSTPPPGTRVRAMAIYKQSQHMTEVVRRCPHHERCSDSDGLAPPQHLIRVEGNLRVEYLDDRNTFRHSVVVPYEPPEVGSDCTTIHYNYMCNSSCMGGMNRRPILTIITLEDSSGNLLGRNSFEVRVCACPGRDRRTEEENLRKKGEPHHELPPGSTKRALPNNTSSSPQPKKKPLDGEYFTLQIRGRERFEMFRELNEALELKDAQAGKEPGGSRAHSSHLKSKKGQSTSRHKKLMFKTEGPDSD
Outline: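 NCI-H358 cells pre-induced 24 h with 10 ng/ml doxycycline to express N-terminal eGFP-delta133p53alpha, then dosed 24 h at 37C without doxycycline; fixed, Hoechst-stained, GFP intensity by laser scanning cytometry, normalized to DMSO (0%) and 57.5 uM 5-azacytidine (100%).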

[2] = biological target: Aldehyde dehydrogenase, mitochondrial (Homo sapiens) (UniProt P05091); assay: qHTS for Inhibitors of the Aldehyde Dehydrogenase Family (ALDH2) Primary screen (AID 2061308); also: nearly all actives have a fitted effect of over 55% in size
[3] = biological target: Retinaldehyde dehydrogenase 3 (Homo sapiens) (UniProt P47895); assay: qHTS for Inhibitors of the Aldehyde Dehydrogenase Family (ALDH1A3) Primary screen (AID 2061315)

Row | SMILES | activation [1] | Potency [2] | Potency [3] | Potency [1]
1 | CC(C)C1CCC(CO)=CC1/C=C(\CO)C(=O)OCC1(O)CCC(C(C)C)C2C=C(C(=O)O)COC(=O)C21 (stereo not drawn) | 9.16% | inactive | inactive | 
2 | Nc1nc(Cl)nc2c1ncn2C1OC(CO)C(O)C1F (stereo not drawn) | 0% | inactive | inactive | 
3 | C=C1C(OC(C)=O)CCC2(C)CC3(O)OC(=O)C(C)=C3CC12 (stereo not drawn) | -3.57% | inactive | inactive | 
4 | Cc1cc(Nc2nc(NC(C)c3ncc(F)cn3)ncc2Cl)n[nH]1 (stereo not drawn) | 8.04% | inactive | inactive | 
5 | CC(=O)OC1CC2(C)C(CCC(C)C23Cc2c(O)cc4c(c2O3)CNC4=O)C(C)(C)C1O (stereo not drawn) | 9.92% | inactive | inactive | 
6 | CC(=O)OC1CC(=O)C2(C)C3CC4=C(OC(C)CC4=O)OC3(C)CCC2C1(C)C (stereo not drawn) | -6.11% | inactive | inactive | 
7 | Nc1nc2c(ncn2[C@@H]2O[C@@H]3COP(=O)(O)O[C@H]3[C@H]2O)c(=O)[nH]1 | 12.3% | inactive | inactive | 
8 | Cc1ccc(S(=O)(=O)n2ccc(-c3c(-c4ccc(Cl)cc4)noc3C)n2)cc1 | -18.8% | inactive | inactive | 
9 | COc1ccc(CCC(=O)O)c(O[C@@H]2O[C@H](CO)[C@@H](O)[C@H](O)[C@H]2O)c1 | -13.7% | inactive | inactive | 
10 | O=C1c2c(O[C@@H]3O[C@H](CO)[C@@H](O)[C@H](O)[C@H]3O)cc(O)cc2OC1(O)Cc1ccc(O)cc1 (stereo partly drawn) |  | inactive | inactive | 10.4 µM (active)
11 | COC(=O)c1ccc(OC)cc1O[C@@H]1O[C@H](CO[C@@H]2OC[C@@H](O)[C@H](O)[C@H]2O)[C@@H](O)[C@H](O)[C@H]1O | -22.3% | inactive | inactive | 
